An excerpt weighted towards active compounds, which were near 2.5% of everything screened.
CASP6 VEID inh – inhibitors of human caspase-6; AID 686996; 0.53% of 350,000 active; purified caspase-6, Z-VEID-R110 cleavage fluorescence; P55212; inhibition, % at 12.5 µM;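 active = mean inhibition across replicates at least about 35%, with every replicate also reaching that limit, limit read from the data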;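 also: 0% = median of neutral control wells and 100% = no fluorescence left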
rRNA inh HTS – inhibitors of bacterial rRNA selective over humanized ribosomes. GFP signal change (wild-type ribosome), % (test concentration not listed). 1.6% of 350,000 active. AID 720706. E. coli WT GFP vs humanized-ribosome RFP mutants, fluorescence, 24 h; hits give low values; DMSO median 0, no signal -100;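 active = significant combined selectivity score with lowered wild-type GFP, culture density cut under 30%, mutant RFP and density less affected; inactive = any of these conditions unmet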
MLL AF4-AF9 inh – blocks AF4 peptide binding to human AF9 | AlphaScreen, biotin-AF4 peptide binding to FLAG-AF9 | 0.47% of 350,000 active | P42568 | inhibition, % at 10 µM;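 active = every replicate reaching a set inhibition limit, whatever the replicate mean, cut at about 25% in these data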;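 also: 0% = plate neutral control median and 100% = total signal loss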
RAD52 anneal inh – inhibitors of human RAD52 DNA annealing; P43351; recombinant RAD52 DNA annealing, FRET fluorescence; inhibition, % at 18.7 µM; 0.46% of 360,000 active; AID 651710;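 active = every replicate showing at least 50% inhibition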
NSD2 inh – blocks human histone methyltransferase NSD2; O96028; NSD2 peptide methylation, AlphaScreen, 120 min; inhibition, % at 12.5 µM; 0.54% of 310,000 active; AID 743445; in the data active = inhibition above about 50%
* hit, by the source's call.

How did C[C@@H]1CCCCO[C@@H](CN(C)CC2CC2)[C@H](C)CN([C@@H](C)CO)C(=O)c2cc(NS(=O)(=O)c3ccc(Cl)cc3)ccc2O1 do in these assays?
CASP6 VEID inh: -5.2; MLL AF4-AF9 inh: 9.2; RAD52 anneal inh: 5.9

What do the screens show for `O=C1CC(CC(=O)N/N=C/c2ccccc2[N+](=O)[O-])=NN1`?
NSD2 inh: 2.2

Results for C[C@H]1CC=CC[C@@H](c2cccc(Cl)c2)NC(=O)[C@H](C)N(C)C(=O)c2ccccc2O1 (mixture of isomers) ?
rRNA inh HTS: -12.1

How did FC(F)(F)COc1nc(N/N=C/c2cccnc2)nc(N2CCCCC2c2ccccn2)n1 (centres undefined) do in these assays?
CASP6 VEID inh: 0.1; rRNA inh HTS: -33.4*; MLL AF4-AF9 inh: 2.4; RAD52 anneal inh: -3.7; NSD2 inh: -2.8

Results for O=C(NC1CCN(Cc2ccccc2)CC1)c1ccc2c(c1)[nH]c(=O)n2Cc1ccc(F)cc1 ?
CASP6 VEID inh: 3.7; rRNA inh HTS: -31.5*; MLL AF4-AF9 inh: 8.0; RAD52 anneal inh: -104.4; NSD2 inh: 1.3

Results for NNC(=O)CC1=NNC(=O)C1 ?
CASP6 VEID inh: 40.0*; rRNA inh HTS: 23.0; MLL AF4-AF9 inh: -1.1; RAD52 anneal inh: -15.8; NSD2 inh: 0.7

Results for COc1ccc(CNC(=O)N(C)C[C@@H]2OCc3ccccc3-c3c(n(C)c4ccccc34)C(=O)N([C@H](C)CO)C[C@@H]2C)cc1 ?
CASP6 VEID inh: 1.3; rRNA inh HTS: 1.1; MLL AF4-AF9 inh: -6.0; RAD52 anneal inh: 7.8

How did Cc1ccc(S(=O)(=O)N2[C@@H]3CNC[C@H]2C3c2ccc(-c3ccc(C#N)cc3)cc2)cc1 (some centres undefined) do in these assays?
CASP6 VEID inh: -0.3; rRNA inh HTS: -21.4; MLL AF4-AF9 inh: -2.5; RAD52 anneal inh: 55.2*

Results for C=CCOC(=O)[C@H]1[C@@H]2C(=O)O[C@@H](c3ccccc3)[C@@H](c3ccccc3)N2[C@@H](c2ccc(OCCOC(=O)[C@@H]3C[C@@H]4C(=O)N[C@@H](Cc5ccccc5)C(=O)N4[C@@H]3c3ccc(O)cc3)cc2)[C@]12C(=O)Nc1ccc(I)cc12 ?
CASP6 VEID inh: 1.2; MLL AF4-AF9 inh: -2.5; RAD52 anneal inh: -18.6

Results for C[C@@H]1CN([C@H](C)CO)S(=O)(=O)c2ccc(-c3cccnc3)cc2O[C@@H]1CN(C)C(=O)NC1CCCCC1 ?
CASP6 VEID inh: -2.2; rRNA inh HTS: -1.0; MLL AF4-AF9 inh: 2.3; RAD52 anneal inh: -0.1

Results for Cc1ccc(C)n1-c1sc2c(c1C(=O)O)CCCC2 ?
CASP6 VEID inh: 51.9*; rRNA inh HTS: 9.4; MLL AF4-AF9 inh: -1.3; RAD52 anneal inh: -31.8

Results for CO[C@@H](CN(C)Cc1cc(F)ccc1F)[C@@H](C)CN([C@H](C)CO)S(=O)(=O)c1ccc(F)cc1 ?
CASP6 VEID inh: 0.0; MLL AF4-AF9 inh: -4.0; RAD52 anneal inh: -0.8

How did COc1ccc(CN2CCN(Cc3ccco3)CC2)cc1 do in these assays?
CASP6 VEID inh: -1.3; rRNA inh HTS: 8.5; MLL AF4-AF9 inh: 1.8; RAD52 anneal inh: -9.8; NSD2 inh: 3.2

Results for C[C@@H]1CN([C@@H](C)CO)C(=O)c2cccc(NC(=O)C3CC3)c2O[C@H]1CN(C)Cc1ccncc1 ?
CASP6 VEID inh: -0.5; rRNA inh HTS: 1.8; MLL AF4-AF9 inh: -6.8; RAD52 anneal inh: 13.6

Results for O=C(Nc1ccc(C(F)(F)F)cc1)N1C[C@@H]2N[C@H](C1)C2c1ccc(-c2cccc(F)c2)cc1 (some centres undefined) ?
CASP6 VEID inh: 2.9; rRNA inh HTS: -58.5; MLL AF4-AF9 inh: -4.9; RAD52 anneal inh: 62.1*

How did COc1ccccc1NC(=O)Cn1cc(C(=O)c2ccco2)c2ccccc21 do in these assays?
CASP6 VEID inh: 2.8; rRNA inh HTS: -25.5*; MLL AF4-AF9 inh: -1.4; RAD52 anneal inh: -33.9; NSD2 inh: -5.2

What do the screens show for `O=C(NCC[C@@H]1CC[C@@H](NS(=O)(=O)c2cccc(F)c2)[C@H](CO)O1)C1CCCC1`?
CASP6 VEID inh: 0.1; rRNA inh HTS: 2.7; MLL AF4-AF9 inh: -1.0; RAD52 anneal inh: -3.9

How did Cc1ccc(CS(=O)Cc2ccc(C(=O)NCCCc3ccccc3)o2)cc1 (centres undefined) do in these assays?
CASP6 VEID inh: -0.4; rRNA inh HTS: -3.5; MLL AF4-AF9 inh: -6.9; RAD52 anneal inh: -7.8; NSD2 inh: -0.6

Results for CCC(=O)N1CC[C@@H]2[C@H]1c1cc(-c3ccc(C(=O)N(C)C)cc3)ccc1N[C@@H]2CO ?
CASP6 VEID inh: 6.2; rRNA inh HTS: -2.4; MLL AF4-AF9 inh: -0.5; RAD52 anneal inh: -31.5

What do the screens show for `O=C(OCc1ccccc1)c1ccc(NCc2cc(O)ccc2O)cc1`?
CASP6 VEID inh: -1.0; rRNA inh HTS: -36.4*; MLL AF4-AF9 inh: 10.8; RAD52 anneal inh: -15.2; NSD2 inh: 4.6

Results for COc1ccc(C(=O)NCC(c2ccco2)N2CCCC2)cc1S(=O)(=O)N1CCCCC1C (centres undefined) ?
CASP6 VEID inh: 52.6*; rRNA inh HTS: -6.1; MLL AF4-AF9 inh: 3.2; RAD52 anneal inh: -34.9; NSD2 inh: 4.0

Results for O=C(C[C@@H]1C=C[C@@H](NC(=O)c2ccc(F)cc2)[C@@H](CO)O1)NCc1ccncn1 ?
CASP6 VEID inh: 86.7*; rRNA inh HTS: 4.7; MLL AF4-AF9 inh: -2.7; RAD52 anneal inh: 13.4

What do the screens show for `COc1ccc(Cl)cc1NC(=O)CN(C)C(=O)Cn1[nH]c(=O)c2ccccc2c1=O`?
CASP6 VEID inh: -4.6; rRNA inh HTS: -20.1*; MLL AF4-AF9 inh: 0.7; RAD52 anneal inh: -6.1; NSD2 inh: 0.6

What do the screens show for `COc1ccc(CNCc2ccncc2)c(OC)c1`?
CASP6 VEID inh: -4.8; rRNA inh HTS: 1.7; MLL AF4-AF9 inh: -0.5; RAD52 anneal inh: -17.4; NSD2 inh: -0.6

What do the screens show for `O=C(/C=C/c1ccccc1)N(Cc1ccc(Cl)cc1)C1CCS(=O)(=O)C1` (centres undefined)?
CASP6 VEID inh: 6.6; rRNA inh HTS: -22.1*; MLL AF4-AF9 inh: 6.7; RAD52 anneal inh: -13.5; NSD2 inh: 1.1

How did C[C@@H]1CN([C@H](C)CO)C(=O)c2cc(C#Cc3cccc(F)c3)cnc2O[C@H]1CN(C)C(=O)C1CCCCC1 do in these assays?
CASP6 VEID inh: 7.3; rRNA inh HTS: -6.7; MLL AF4-AF9 inh: 2.2; RAD52 anneal inh: 6.2

What do the screens show for `O=C(Nc1ccc(N2CCN(C(=O)c3ccccc3)CC2)c(Cl)c1)c1ccc(Br)o1`?
CASP6 VEID inh: -5.2; rRNA inh HTS: -22.6*; MLL AF4-AF9 inh: -0.3; RAD52 anneal inh: -7.8; NSD2 inh: -1.4

Results for CCC1(C)Cc2ccccc2-c2nc(NCCO)[nH]c(=O)c21 (centres undefined) ?
CASP6 VEID inh: 0.5; rRNA inh HTS: -40.3; RAD52 anneal inh: 3.9; NSD2 inh: -3.0

Results for O=C(CN1CCN(c2ncccn2)CC1)N(Cc1ccccc1)c1ccc(F)cc1 ?
CASP6 VEID inh: 1.9; rRNA inh HTS: -34.8*; MLL AF4-AF9 inh: -9.5; RAD52 anneal inh: 2.6; NSD2 inh: 1.1

Source: PubChem
